Tests used:
[1] = system: Vero E6 infected with SARS-CoV-2; assay: morphology score (similarity to uninfected cells); higher = more like uninfected cells; details: 24 h
[2] = system: Vero E6 infected with SARS-CoV-2; assay: SARS-CoV-2 infection rate relative to infected DMSO; higher = more infection, active = 60 or less; details: 24 h

| Compound | morphology score [1] | SARS-CoV-2 infection rate [2] |
| --- | --- | --- |
| O=S(=O)(O)c1cc(I)c(O)c2ncccc12 [chiniofon] (10 µM) | 0.0464 | 102% (inactive) |
| CC(C)(C)C(=O)OCOP(=O)(COCCn1cnc2c(N)ncnc21)OCOC(=O)C(C)(C)C [adefovir-dipivoxil] (10 µM) | -0.117 | 124% (inactive) |
| NCCCCCC(O)(P(=O)(O)O)P(=O)(O)O [neridronic-acid] (10 µM) | 0.208 | 91% (inactive) |
| CC(C)(C)c1cc(C(C)(C)C)c(NC(=O)c2c[nH]c3ccccc3c2=O)cc1O [ivacaftor] (10 µM) | 0.363 | 93% (inactive) |
| NC(N)=Nc1nc(CSCC/C(N)=N/S(N)(=O)=O)cs1 [famotidine] (10 µM) | -0.0119 | 106% (inactive) |
| c1cc(-c2sc(-c3ccncc3)c(-c3ccncc3)c2-c2ccncc2)ccn1 (10 µM) | 0.0438 | 93% (inactive) |
| O=C(Nc1ccccc1-c1cn2c(CN3CCNCC3)csc2n1)c1cnc2ccccc2n1 (0.833333 µM) | 0.075 | 114% (inactive) |
| O=C1CCc2ccc(OCCCCN3CCN(c4cccc(Cl)c4Cl)CC3)cc2N1 [aripiprazole] (10 µM) | -0.0119 | 103% (inactive) |
| CCC(CC)[C@H](NC(C)=O)[C@@H]1[C@H](O)[C@@H](C(=O)O)C[C@H]1NC(=N)N [peramivir] (10 µM) | 0.00579 | 102% (inactive) |
| CCCCCCCCCCCCCCOc1ccc(C(=O)O)o1 (0.833333 µM) | 0.208 | 96.5% (inactive) |
| CC1(C)Oc2ccc(C#N)cc2[C@H](N(Cc2ncc[nH]2)c2ccc(Cl)cc2)[C@H]1O (10 µM) | 0.455 | 81% (inactive) |
